Measured values taken from PubChem BioAssay AID651558 (National Center for Advancing Translational Sciences (NCATS), 2012).
The campaign covered roughly 1,200 compounds. About 480 (40%) were called active. Inconclusive results (about 29%) are left out. Calls follow the shape of the dose curve; as a rule, active = well fitted inhibition curve with a large enough effect; inconclusive = small, poorly fitted or top-dose-only effect; inactive = no such curve, though single readings can be large or run the other way. This is one part of the list.

assay: qHTS Assay to Find Inhibitors of Chronic Active B-Cell Receptor Signaling: Hit Validation in Primary Screen; settings: ABC-DLBCL IkB-luc/CBR ratio luminescence, 4 h; series mostly up to 46.1 µM; also: nearly all actives have a fitted effect of over 75% in size
Method in brief: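 TMD8 ABC-DLBCL cells carrying doxycycline-inducible IkBa-green luciferase fusion and free red luciferase, 0.5% FBS, dosed 46 uM–3 nM with doxycycline for 4 h at 37C. Green/red luminescence ratio normalized to basal and 10 uM MG-132.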
Potency is read from the fitted curve at half-maximal effect.

Potency, inactive:
Oc1c(CN2CCN(c3ccccc3)CC2)cc(Br)c2cccnc12
O=c1cnnc(N/N=C/C2CC=CCC2)[nH]1 (centres undefined)
Cc1ccccc1C(=O)N1CCC(C(=O)N2CCN(Cc3ccc4c(c3)OCO4)CC2)CC1
CC(C)CCOc1ccc(CO[C@@H]2[C@H]3OC(C)(C)O[C@H]3O[C@@H]2C(O)CO)cc1 (some centres undefined)
CCN(CC)S(=O)(=O)c1ccc(N/N=C(\C)c2ccc(OC)cc2O)nc1
COc1ccc(NC(=S)N=Nc2c(O)[nH]c3ccccc23)cc1
Cc1ccc(-c2ccccc2NC(=O)CS(=O)CC(=O)Nc2ccc(C)c(Cl)c2)o1 (centres undefined)
O=C(COc1ccccc1-c1ccccc1)NN=C1CCCC1
O=C(Oc1ccc(Cl)c2cccnc12)C12CC3CC(CC(C3)C1)C2
CNc1nc(N)c([N+](=O)[O-])c(NCc2ccccc2)n1
CCN(CC)c1ccc(Nc2cc3n(c(=O)n2)CCc2cc(OC)c(OC)cc2-3)cc1
Cc1ccnc(NC(=O)c2cccc(S(=O)(=O)Nc3ccc(C)cc3C)c2)c1
CC1CCC2C(=O)N(c3ccc(C(=O)Oc4cccc5cccnc45)cc3)C(=O)C2C1 (centres undefined)
C=CCNC(=S)N/N=C/c1ccc(C(F)(F)F)cc1
COc1ccc(CCCC(=O)N/N=C/c2cccc(OC)c2O)cc1C
Cc1ccc(C(=O)O)cc1NC(=S)NC(=O)C(c1ccccc1)c1ccccc1
CCOc1ccc(CCNC(=O)c2cc(=O)[nH]c3ccc(S(=O)(=O)N4CCCCC4C)cc23)cc1OCC (centres undefined)
COc1ccccc1NS(=O)(=O)c1cccc(C(=O)N/N=C/c2cn(-c3ccccc3)nc2-c2ccccc2)c1
O=C(CSc1cccc[n+]1[O-])c1ccc(Cl)cc1
COc1ccc(S(=O)(=O)Nc2ccc3c(c2)n(C)c(=O)n3C)cc1F
COc1cc(OC)cc(C(=O)NCc2cc(C)nc3ccccc23)c1
CNC(=S)N/N=C(\C)c1ccc(Cl)c(Cl)c1
Cc1ccccc1NC(=S)c1ccc2ccccc2n1
S=C(NCCN1CCOCC1)N/N=C/c1cccs1
CCOC(=O)C1=C(O)/C(=C/c2ccc(OCC(=O)O)c(OCC)c2)SC1=Nc1ccccc1
O=C1CC(c2ccccc2)Cc2nc3ncnn3cc21 (centres undefined)
C/C(CCC(C)C)=N\NC(=O)COc1ccccc1-c1ccccc1
COc1ccc(CN(C)C(=O)Cn2cnc3c(NCc4ccccc4)ncnc32)cc1OC
C/C(=N/NC(=O)COc1cc(C)ccc1C(C)C)C(=O)O
O=C(NC(=S)N1CCOCC1)c1cn(-c2ccccc2)nc1-c1ccccc1
C#CCOCCOCCOCCNc1nc(N2CCN(C(=O)[C@H](C(C)C)n3cc(CCO)nn3)CC2)nc(N2CCN(C(=O)[C@H]([C@@H](C)CC)n3cc(CCCN=C(N)N)nn3)CC2)n1
Cc1[nH]n(C(N)=S)c(=O)c1N=Nc1ccc2ccccc2c1
N#CC(C(=S)Nc1ccccc1)c1nc2ccccc2[nH]1 (centres undefined)
C/C(=N\NC(=O)COc1ccccc1-c1ccccc1)c1ccccn1
COc1cc(/C=C\C(=O)OCn2nnc3ccccc3c2=O)cc(OC)c1OC
Fc1ccc(/C=N/NC(=S)Nc2cccnc2)cc1
CCN(CC)S(=O)(=O)c1ccc(N2CCOCC2)c(NC(=O)c2[nH]c(C)c(C(C)=O)c2C)c1
CCOC(=O)C1C(C(=O)OC)=C(c2ccc(OC)cc2)c2ccccc2N1S(=O)(=O)C(F)(F)F (centres undefined)
C[C@@H]1C[C@H]2[C@@H]3C[C@H](F)C4=CC(=O)C=C[C@]4(C)[C@@]3(F)[C@@H](O)C[C@]2(C)[C@@]1(O)C(=O)CO
Oc1ccccc1-n1c(-c2ccccc2)ccc1-c1ccccc1
CCN(CC)S(=O)(=O)c1ccc(C(=O)NCCSc2c[nH]c3ccccc23)cc1
CCOC(=O)c1[nH]c(C)c(C(=O)c2ccc(C)cc2)c1C
O=C(Oc1c(CN2CCOCC2)cc(Cl)c2cccnc12)c1ccccc1Cl

Potency, active:
Cc1ccc2[nH]c(-c3ccccc3)cc(=O)c2c1 5.17 µM
CCOC(=O)c1c(C)[nH]c(C(=O)N/N=C/c2ccc(Br)cc2)c1C 0.92 µM
O=C(CCl)Nc1cc(S(=O)(=O)N2CCCCCC2)ccc1Cl 20.6 µM
COc1ccc(CNC(=O)/C(C#N)=C/c2cccc(OC)c2OC)cc1 18.4 µM
COc1cc2c(c(OC)c1OC)-c1ccc(N(C)CC(OC)OC)c(=O)cc1[C@@H](NC(C)=O)CC2 5.8 µM
Cc1cc(C)c2cc(C=O)c(Cl)nc2c1 3.66 µM
CCOC(=O)c1ccc(-c2c(-c3cc(OC)c(OC)c(OC)c3)noc2C)cc1F 8.2 µM
Cc1ccc(NC(=S)NNC(=S)Nc2ccc(C)cc2C)cc1 1.84 µM
CCN(CC)c1ccc(/C=N/N=C(N)N)c(O)c1 10.3 µM
COc1cc(C(=O)c2cocc2C(=O)c2ccc3c(c2)OCO3)cc(OC)c1OC 14.6 µM
Cc1cc(Cl)ccc1OCCCC(=O)NO 16.4 µM
COc1cc(C2=NOC(C(=O)NCc3ccc(F)cc3)C2)cc(OC)c1OC (centres undefined) 4.61 µM
CC(C)N=C(NS(=O)(=O)c1ccccc1)C(Cl)(Cl)Cl 3.26 µM
CC(/C=N/NC(=O)c1cc(-c2ccccc2)nc2ccccc12)=C\c1ccco1 5.8 µM
CCC1=Nc2cc(C(=O)NCc3ccco3)ccc2Sc2ccc(C)cc21 1.16 µM
CCOC(=O)C(C)N1C(=O)S/C(=C/c2ccc3c(c2)n(C)c(=O)n3C)C1=O (centres undefined) 18.4 µM
OC[C@H]1O[C@@H](n2cnc3c(NC4CCCC4)nc(Cl)nc32)[C@H](O)[C@@H]1O 1.3 µM
COC(=O)c1ccc(C)c(NS(=O)(=O)c2ccc3c(c2)OCCO3)c1 9.2 µM
CCc1ccc(CCC(=O)Nc2sc3c(c2C#N)CCCC3)o1 5.8 µM
COc1cc(C(=O)N2CCN(c3cc(Cl)ccc3Cl)CC2)cc(OC)c1OC 1.16 µM
CSc1ccc(COC(=O)c2cc([N+](=O)[O-])ccc2N2CCOCC2)cc1 0.58 µM
CC(C)c1ccc(/C=N/NC(=O)c2ccccc2Cl)cc1 20.6 µM
CCOc1ccc(C2=Nn3c(nnc3-c3ccccc3OC)SC2)cc1 0.0731 µM
Cc1cccc(N(C)S(=O)(=O)c2ccc(-c3cnc(C4CC4)o3)cc2)c1 1.84 µM
CCC(=O)Nc1nonc1-c1nc2ccccc2n1Cc1cccc2ccccc12 2.91 µM
COC(=O)Nc1nc(-c2ccccc2)c(C(=O)c2ccc(Cl)cc2)s1 3.66 µM
CCOc1cc(C(=O)N/N=C/C(Br)=C/c2ccccc2)cc(OCC)c1OCC 2.59 µM
CCOc1ccccc1NS(=O)(=O)c1ccc(-c2cnc(C3CC3)o2)cc1 0.82 µM
CCOc1ccccc1C(=O)N1CCN(c2cccc(Cl)c2)CC1 0.517 µM
CCCOc1ccccc1C1CC(=O)Nc2cc3c(cc21)OCCO3 (centres undefined) 7.31 µM
COc1ccc(C=C2c3ccccc3C(=O)c3ccccc32)c(OC)c1 4.61 µM
CCc1ccc(/C=N/NC(=O)c2cc(C3CC3)nc3ccccc23)s1 16.4 µM
COc1ccc(NS(=O)(=O)c2cc(-c3cnc(C4CC4)o3)ccc2C)cc1 23.1 µM
COc1cc(-c2noc(C)c2/C=C/c2ccc(N)cc2)cc(OC)c1OC 1.3 µM
COc1ccc(-c2cccc(-c3cc(=O)oc4cc(OC)cc(OC)c34)c2)cc1 1.16 µM
COc1cc(OC)c2c(-c3cccc(-c4ccc(OC)c(F)c4)c3)cc(=O)oc2c1 1.16 µM
COc1cc(OC)c2c(-c3cccc(-c4ccc(N(C)C)cc4)c3)cc(=O)oc2c1 2.06 µM
COc1cc(OC)c2c(-c3cccc(-c4sccc4C(C)=O)c3)cc(=O)oc2c1 5.17 µM
COc1cc(OC)c2c(-c3cccc(-c4cccc(N)c4)c3)cc(=O)oc2c1 6.51 µM
COc1cc(OC)c2c(-c3cccc(-c4ccc(NC(C)=O)cc4)c3)cc(=O)oc2c1 2.59 µM
COc1cc(OC)c2c(-c3cccc(-c4ccc(O)cc4)c3)cc(=O)oc2c1 2.59 µM
Cc1[nH][nH]c(=O)c1C(c1c(C)[nH][nH]c1=O)c1cn(Cc2ccc(F)cc2)c2ccccc12 14.6 µM
CCc1nnc(NC(=S)Nc2ccccc2)s1 0.651 µM
CCCc1nnc(NC(=S)Nc2ccccc2)s1 0.164 µM
Cc1cc(Cl)n2c(nc3ccccc32)c1C#N 1.84 µM
Cc1nn(-c2ccccc2)c(C)c1/C=N/NC(=O)c1cc(-c2ccccc2)n[nH]1 2.31 µM
Cc1ccc(-c2cc(C(=O)N/N=C/c3c(C)nn(-c4ccccc4)c3C)[nH]n2)cc1 2.31 µM
Cc1nn(-c2ccccc2)c(C)c1/C=N/NC(=O)c1cc(-c2cccs2)[nH]n1 3.26 µM
Cc1ccc(/C=N/NC(=O)c2cc(-c3ccncc3)nc3ccccc23)o1 5.17 µM
COc1cc(OC)c(OC)cc1/C=C/C(=O)c1ccc(NS(=O)(=O)c2ccc(C)cc2)cc1 13 µM
CCn1c2ccccc2c2cc(NC(=O)c3cc(OC)cc(OC)c3)ccc21 2.06 µM
